A word on the inhibition: it is the change of the read-out against control, counted positive when it falls.

This is an account of results in PubChem BioAssay AID504690 (Sanford-Burnham Center for Chemical Genomics, 2011).

The whole screen tested about 350,000 compounds, of which about 2,700 (0.77%) were called active. This is one part of a sample in which actives are shown more often than they occur. Unmarked numbers belong to inactive results.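 The calls were made as follows: active = inhibition reaching at least a set limit at 20 µM in the primary screen (cut at about 59% in these data); inactive = the rest.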

The test system of this experiment is glucose-6-phosphate dehydrogenase-6-phosphogluconolactonase (Plasmodium falciparum 3D7). Kind of experiment: inhibition of malaria parasite G6PD (PfGluPho) – biochemical, fluorescence intensity, uHTS, primary screen (AID 504690).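 Also: 0% = DMSO wells with substrate and 100% = DMSO wells lacking glucose-6-phosphate.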 The settings on record: PfGluPho enzyme, NADPH resazurin-diaphorase fluorescence; at 20 µM; hits give high values. For orientation: Resazurin is reduced to fluorescent resorufin, in cell work by metabolically active cells.
On to `CCOc1ccc(NS(=O)(=O)c2ccc(Cl)c(C(=O)N(C)Cc3cccnc3)c2)cc1`, for which the inhibition was -26.1%.

`COCc1cc(C)nc2sc3c(=O)n(-c4cccc5ccccc45)nnc3c12`: the inhibition was -2.51%.

For `CCOc1ccc(NC(=O)c2cc(C)nc3ccccc23)cc1`, the inhibition was 6.27%.

As to `Cc1cc(N=Nc2ccc3ccccc3c2)ccc1O`, the inhibition was 0.29%.

Regarding `CCOC(=O)[C@@H]1[C@H]2COc3ccc(Br)cc3[C@H]2N2C(=O)N(c3ccc(Cl)cc3)C(=O)[C@@]12C`, the inhibition is 9.82%.

As to `O=C(NCCN=C1NS(=O)(=O)c2ccccc21)c1ccc(S(=O)(=O)N2CCOCC2)cc1`, the inhibition was 4.66%.

Consider `Cc1ccc(S(=O)(=O)c2cc3c(=O)n4cccc(C)c4nc3n(CCc3ccccc3)c2=N)cc1C`, for which the inhibition was -4.62%.

`Cc1cc(Nc2ccc(Cl)cc2)nc(N2CCOCC2)n1`: the inhibition was 74.6% (active).

Consider `O=C(CSc1nnc(SCc2ccc(F)cc2)s1)Nc1ccc(C(=O)O)cc1`, for which the inhibition is -15.7%.

For the compound `O=C(CNS(=O)(=O)c1ccc(Br)s1)N1CCN(C(=O)c2ccco2)CC1`, the inhibition was -12.2%.

With `O=C(CSc1nc(Nc2ccccc2)nc(N2CCOCC2)n1)Nc1cc(Cl)ccc1O`, the inhibition was 21.3%.

Regarding `CCc1cc(C(=O)c2ccc(OC)cc2)c(NC(=O)CN2CCN(C)CC2)s1`, the inhibition was -3.28%.

In the case of `OCCN1CCN(C(=S)c2ccc(-c3ccccc3)cc2)CC1`, the inhibition was 66.4% (active).

On to `N#Cc1c(N)sc2c1CCN(C(=O)OCc1ccccc1)C2`, for which the inhibition was 42.3%.

For `COCC(C)NC(=O)CSc1nc2nn(-c3ccccc3)c(=O)c-2c2n1CCCCC2` (stereo unspecified), the inhibition was -8.52%.

In the case of `CCCCN1CC(C)(C)[C@H](CC(=O)Nc2ccc(Br)cc2)C1=O`, the inhibition was 21.2%.

For `CC1CCC(CN2CCN=C2N(C)C)CC1` (stereo unspecified), the inhibition is -9.19%.

In the case of `CSc1ccc(S(=O)(=O)N2CCC(C(=O)NCc3ccncc3)CC2)cc1`, the inhibition was -30.2%.

With `COc1cccc(C(=O)Nc2c3c(nn2-c2cccc(C)c2C)CS(=O)(=O)C3)c1OC`, the inhibition was 8.42%.

On to `Clc1ccc(Nc2ccc3ccccc3n2)cc1`, for which the inhibition is 31.9%.

Take `CCn1nc(NC(=O)c2ccco2)c2cc3ccc(C)cc3nc21`: the inhibition was 6.85%.

With `NC(=O)c1c(Nc2nc3c(F)cccc3s2)sc2c1CCCC2`, the inhibition is 63.4% (active).

Turning to `CCCCNS(=O)(=O)c1ccc(S(=O)(=O)n2cnc3ccccc32)cc1`, the inhibition is -0.9%.

Consider `COc1ccc(Cl)cc1NC(=O)CN(C)C(=O)CCCc1c[nH]c2ccccc12`, for which the inhibition is 78.4% (active).

Turning to `O=C(Cc1ccsc1)N1CCN(S(=O)(=O)c2cc(C(F)(F)F)cc(C(F)(F)F)c2)CC1`, the inhibition was 9.01%.

Turning to `Cc1cccc(-n2c(N)c(C(=O)N3CCN(C)CC3)sc2=S)c1`, the inhibition is 79.6% (active).

As to `C[n+]1cccc(C(=O)O)c1`, the inhibition was -8.19%.

Take `Cc1ccc(Cl)cc1NC(=O)CN1CCN(S(=O)(=O)N2CCOCC2)CC1`: the inhibition is -17%.

As to `Cc1ccc(-n2ncc(C(=O)NC3CC3)c2C2CCN(C(=O)OC(C)(C)C)CC2)c(C)c1`, the inhibition is -21.1%.

In the case of `O=C(OCC(=O)N1CCCCC1)c1ccc(OC(F)(F)F)cc1`, the inhibition is -6.53%.

`CCN1CCN(c2ccc([N+](=O)[O-])cc2C(=O)c2ccc(Cl)cc2)CC1`: the inhibition was 11.2%.

As to `CC1(C)C=C2[C@H]3CC[C@@H]4[C@@]5(C)CCC(=O)C(C)(C)[C@@H]5CC[C@@]4(C)[C@]3(C)CC[C@@]2(C(=O)O)CC1`, the inhibition is -28.4%.

`COc1ccc(CCn2c(NCCCN3CCOCC3)nc3c2c(=O)[nH]c(=O)n3C)cc1`: the inhibition was 5.12%.

With `O=C(Nc1cccc(Cl)c1)c1cc(S(=O)(=O)N2CCCCC2)c[nH]1`, the inhibition was -8.02%.

On to `Cc1ccc(-n2c(C)cc(C(=O)CSc3nnc4ccccn34)c2C)cc1`, for which the inhibition was 26.1%.

Turning to `CC(Sc1nnc(COc2ccccc2)n1-c1ccccc1)C(=O)O` (stereo unspecified), the inhibition was -12.2%.

Regarding `CSc1n[nH]c(=S)n1N`, the inhibition was 65.2% (active).

Consider `COc1cccc(NC(=O)Nc2ccc(F)cc2)c1`, for which the inhibition was 30.6%.

`O=C(OCc1ccccc1)N1CCC2CC1c1ccc(-c3ccc4c(c3)OCO4)cc12` (stereo unspecified): the inhibition is 2.75%.

For `Cc1oc(C)c(C(=O)NCCCC(=O)O)c1C(=O)NCCCC(=O)O`, the inhibition was 2.34%.

Consider `N#Cc1cnn2cc(CCN3CCOCC3)c(-c3ccc(F)cc3)nc12`, for which the inhibition is -4.2%.

Turning to `CC1CCCC(N2CCN(C(=O)c3ccc(F)cc3)CC2)C1` (stereo unspecified), the inhibition is 12.6%.

With `COc1cccc(C(=O)Nc2ccc3nc4n(c(=O)c3c2)CCCCC4)c1`, the inhibition is 20%.

Turning to `COc1ccc2oc(=O)cc(CN3CCOCC3)c2c1`, the inhibition is -5.99%.

Consider `OC(CN=c1sc2ccccc2n1CC(O)COc1ccccc1)COc1ccccc1` (stereo unspecified), for which the inhibition was 22.7%.

Turning to `COc1c(O)cccc1-c1nnn(CCC(=O)OCC(=O)c2ccccc2)n1`, the inhibition is 6.47%.

With `CCc1cccc(C)c1N1C(=O)CN(Cc2ccccc2)C1=S`, the inhibition was 8.09%.

Regarding `Cc1ccc(OS(=O)(=O)c2ccc(-c3csc(C)n3)s2)c(C)c1`, the inhibition was 17.7%.

`CCC(=O)N1CCC(C(N)=O)(N2CCCCC2)CC1`: the inhibition is -1.08%.

As to `O=C(NC1=CC(=O)c2ccccc2C1=O)c1ccccc1`, the inhibition is 80.4% (active).

As for `Nc1ccc(-c2nnc(-c3ccc(-c4ccccc4)cc3)o2)cc1`, the inhibition was 64% (active).

Turning to `C[C@@H]1CN([C@@H](C)CO)S(=O)(=O)c2ccc(-c3ccc(C(=O)N(C)C)cc3)cc2O[C@@H]1CN(C)Cc1ccccc1C(=O)O`, the inhibition is 1.43%.

`CCOC(=O)c1cc2c(=O)n3ccccc3nc2n(CC(C)C)c1=NC(=O)c1c(-c2c(F)cccc2Cl)noc1C`: the inhibition is 10.9%.

Take `COc1ccc(-c2nn(-c3ccccc3)cc2C(=O)Nc2nccs2)cc1OC`: the inhibition is 32.2%.

As for `C=C(C)C(=O)Nc1cccc(C2=NOC3(C2)C[C@H](C(N)=O)N(C(=O)C(c2ccccc2)c2ccccc2)C3)c1` (stereo partly specified), the inhibition is -3.38%.

For `NC(=O)c1cc(-c2cccnc2)nc2ccc(Br)cc12`, the inhibition is 14.2%.

With `Nc1ccccc1SC(C[N+](=O)[O-])c1ccccc1` (stereo unspecified), the inhibition is 79.5% (active).

As for `CN(CCc1cnn(C)c1)Cc1cn(C)nc1-c1ccccc1F`, the inhibition is -8.15%.

As to `FC(F)(F)C1CCCN(c2nsc3ccccc23)C1` (stereo unspecified), the inhibition is 110% (active).

For `CCOC(=O)C1CCN(Cc2c(C(=O)N3CCOCC3)nc3c(C)cccn23)CC1`, the inhibition is -12.6%.

In the case of `CN(C(=O)c1cccc(NC(=O)Cc2cccc(NC(=O)C3CCCN(C(=O)C4CC4)C3)c2)c1)C1CCC1` (stereo unspecified), the inhibition is 13.5%.

Take `Cc1ccccc1-c1cc(C(=O)NCc2cccs2)n(CC2CC(c3cccnc3)=NO2)n1` (stereo unspecified): the inhibition was 1.18%.

`Cc1cccn2c(CN(C)C3CCCc4ccccc43)c(C(=O)N3CCOCC3)nc12` (stereo unspecified): the inhibition was 62.9% (active).

As to `Cc1cc(=O)n2[nH]c(-c3sccc3-n3c(C)ccc3C)cc2n1`, the inhibition is 10.7%.

For `C=CCn1c(SCC(N)=O)nnc1-c1cc2c(s1)CCC(CC)C2` (stereo unspecified), the inhibition was 2.97%.

For the compound `CCOC(=O)Cc1ncccc1C(=O)Nc1ccc(OC(F)(F)F)cc1`, the inhibition is -20.5%.

Take `CCOC(=O)Cn1nnnc1C`: the inhibition is -8.58%.

As for `O=c1[nH]c(/C=C\c2cccc(C(F)(F)F)c2)nc(O)c1[N+](=O)[O-]`, the inhibition is 1.8%.

For the compound `O=C(Nc1nnc(S(=O)(=O)N2CCCCCC2)s1)c1cccc(Br)c1`, the inhibition was 88.1% (active).

For the compound `COc1cccc(C(CC(=O)NCCN2CCOCC2)NS(=O)(=O)c2ccc(C)cc2)c1OC` (stereo unspecified), the inhibition is 11%.

`O=S(=O)(NCC1CCCO1)c1ccc2ccccc2c1` (stereo unspecified): the inhibition was -2.51%.

Take `COc1cccc(C(=O)Nc2nnc(S(=O)(=O)N(C)c3ccccc3)s2)c1`: the inhibition was 96.6% (active).

As for `S=c1[nH]nc(-c2cc(-c3ccsc3)n[nH]2)n1-c1ccccc1`, the inhibition was 63% (active).

As to `O=c1c2c(nc3cc(-c4cccc(Cl)c4)[nH]n13)CCCC2`, the inhibition was 75% (active).

Turning to `Cc1cc(Nc2ccc(Br)cc2)nc2ccccc12`, the inhibition was 86.8% (active).

On to `CCCN(CCC)C(=O)C1c2ccccc2Oc2ccccc21`, for which the inhibition was -24.1%.

On to `C=CCNC(=O)c1sc(SC)cc1-c1ccc(Cl)cc1`, for which the inhibition was 9.14%.

For `COc1ccc(COC(=O)c2ccc(Cl)c(S(=O)(=O)N3CCOCC3)c2)cc1F`, the inhibition was 20.9%.

Turning to `CN(C)c1nccc(NCc2ccccc2)c1C#N`, the inhibition was -1.06%.

Regarding `O=C(CSc1nnc(CN2CCCC2)n1-c1ccc(F)cc1)c1ccc2c(c1)OCO2`, the inhibition was 8.99%.

Take `CCCCC1=CC2=CC(=O)C(C)(OC(=O)CC)C(=O)C2=CN1CCCOC(C)C` (stereo unspecified): the inhibition is 34.2%.

`O=C(Nc1ccc2ccccc2c1[N+](=O)[O-])c1ccccc1`: the inhibition was 33.8%.

`CC1(OC(=O)CCc2ccccc2)C(=O)C=C2C=C(c3ccc(C#N)cc3)N(CCc3ccccn3)C=C2C1=O` (stereo unspecified): the inhibition was 44.1%.

Regarding `CN(CC(=O)Nc1cccc2c1CCCC2)S(=O)(=O)c1ccc(Cl)cc1`, the inhibition is 6.22%.

`O=C1CC(C(F)(F)C(F)(F)C(F)(F)C(F)(F)F)=Nc2ccccc2N1`: the inhibition is 6.19%.

As to `O=C(CCS(=O)(=O)c1cccc2nonc12)NCCc1ccccc1Cl`, the inhibition was 0.62%.

As for `Cn1sc(=O)c2cc(S(=O)(=O)NC3CC3)ccc21`, the inhibition is 66.3% (active).

Consider `OC(CNC1CCCC1)COc1ccc(F)cc1` (stereo unspecified), for which the inhibition is 11.3%.

Take `CCc1ccccc1NC(=O)CN(C)C(=O)COc1ccc(C)nc1[N+](=O)[O-]`: the inhibition was -20.3%.

Regarding `COCCNC(=S)Nc1cc(S(=O)(=O)N2CCOCC2)ccc1N1CCCCC1`, the inhibition is 76.4% (active).

On to `O=C(C1CCN(S(=O)(=O)c2ccc(Br)s2)CC1)N1CCN(C2CCCCC2)CC1`, for which the inhibition was 3.65%.
